Test results published in PubChem BioAssay.
Several values for one entry are separate records, joined by “and”; a condition that tells them apart may be missing. Equal values may be shown once. A number with no mark means an inactive call. Activity calls are given as the source filed them. Cut-off read from the data, not from the text of the source, unless noted: active = inhibition above about 42%; inactive = the rest.

Columns and labels:
[1] = biological target: Nuclear receptor coactivator 3 (Homo sapiens) (UniProt Q9Y6Q9); experiment: NCOA3 GAL4-fusion reporter inhibition – cell-based, luminescence, quadruplicate, confirmation (AID 588792;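 active = mean inhibition over 43.08%, the solvent-only control mean plus 3 SD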;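 note: 0% = DMSO treated cells and 100% = gossypol at 36 µM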); conditions: HEK293 GAL4-SRC3 luciferase reporter, at 3.6 µM, active compounds read high
[2] = tested on: transactivating tegument protein VP16 (Human herpesvirus 1), Gal4-VP16 luciferase reporter; experiment: repression of VP16-driven luciferase reporter – cell-based, luminescence, high throughput, counter-screen for SRC3 inhibitor project (AID 588794; in the data active = inhibition above about 30%); conditions: mammalian cells, at 3.6 µM, active compounds read high
[3] = StAR promoter reporter inhibitors, counter-screen for LRH-1 inverse agonist project, cell-based, luminescence, high throughput (AID 651611; in the data active = inhibition above about 28%); conditions: StAR promoter luciferase reporter counterscreen, at 3.6 µM, active compounds read high
[4] = biological target: Nuclear receptor subfamily 5 group A member 2 (Homo sapiens) (UniProt O00482); experiment: NR5A2 activity suppression in reporter cells – cell-based, luminescence, confirmation (AID 651613); conditions: cell-based LRH-1 luciferase reporter, inverse agonism; at 3.6 µM; active compounds read high;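 note: HEK293T cells co-transfected with LRH-1 and StAR promoter luciferase reporter; 0% = vehicle wells and 100% = parental cells lacking receptor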
[5] = biological target: Steroidogenic factor 1 (Homo sapiens) (UniProt Q13285); experiment: inverse agonism at SF1 nuclear receptor – cell-based, luminescence, high throughput, counter-screen for LRH-1 inverse agonist project (AID 651614; in the data active = inhibition above about 44%;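 note: cells cotransfected with StAR promoter reporter and SF1 expression vector; 0% = vehicle on cells with receptor and 100% = vehicle on cells lacking receptor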); conditions: cell-based SF1 luciferase reporter, at 3.6 µM, active compounds read high
[6] = compounds suppressing VP16-driven luciferase signal – cell-based, luminescence, high throughput, counter-screen for LRH-1 inverse agonist project (AID 651615; in the data active = inhibition above about 33%); conditions: Gal4-VP16 luciferase reporter cells, at 3.6 µM, active compounds read high
[7] = tested on: transactivating tegument protein VP16 (Human herpesvirus 1); experiment: compounds suppressing VP16-driven luciferase signal – cell-based, luminescence, single concentration, counter-screen for SRC2 inhibitor project (AID 652007; in the data active = inhibition above about 36%); conditions: cell-based VP16 transactivation luciferase reporter, at 8.9 µM, active compounds read high
[8] = biological target: Nuclear receptor coactivator 2 (Homo sapiens) (UniProt Q15596); experiment: inhibition of GAL4-SRC2 driven luciferase expression – cell-based, luminescence, HEK293, triplicate, confirmation (AID 652008;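 active = mean inhibition above 46.5%, the solvent-only control mean plus 3 SD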;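 note: 0% = DMSO-treated cells and 100% = Gossypol at 36 µM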); conditions: HEK293 GAL4-SRC2 luciferase reporter, at 8.9 µM, active compounds read high
Sequence of Nuclear receptor coactivator 2 (Homo sapiens) (Q15596 whole entry, looked up, the tested form may be a part): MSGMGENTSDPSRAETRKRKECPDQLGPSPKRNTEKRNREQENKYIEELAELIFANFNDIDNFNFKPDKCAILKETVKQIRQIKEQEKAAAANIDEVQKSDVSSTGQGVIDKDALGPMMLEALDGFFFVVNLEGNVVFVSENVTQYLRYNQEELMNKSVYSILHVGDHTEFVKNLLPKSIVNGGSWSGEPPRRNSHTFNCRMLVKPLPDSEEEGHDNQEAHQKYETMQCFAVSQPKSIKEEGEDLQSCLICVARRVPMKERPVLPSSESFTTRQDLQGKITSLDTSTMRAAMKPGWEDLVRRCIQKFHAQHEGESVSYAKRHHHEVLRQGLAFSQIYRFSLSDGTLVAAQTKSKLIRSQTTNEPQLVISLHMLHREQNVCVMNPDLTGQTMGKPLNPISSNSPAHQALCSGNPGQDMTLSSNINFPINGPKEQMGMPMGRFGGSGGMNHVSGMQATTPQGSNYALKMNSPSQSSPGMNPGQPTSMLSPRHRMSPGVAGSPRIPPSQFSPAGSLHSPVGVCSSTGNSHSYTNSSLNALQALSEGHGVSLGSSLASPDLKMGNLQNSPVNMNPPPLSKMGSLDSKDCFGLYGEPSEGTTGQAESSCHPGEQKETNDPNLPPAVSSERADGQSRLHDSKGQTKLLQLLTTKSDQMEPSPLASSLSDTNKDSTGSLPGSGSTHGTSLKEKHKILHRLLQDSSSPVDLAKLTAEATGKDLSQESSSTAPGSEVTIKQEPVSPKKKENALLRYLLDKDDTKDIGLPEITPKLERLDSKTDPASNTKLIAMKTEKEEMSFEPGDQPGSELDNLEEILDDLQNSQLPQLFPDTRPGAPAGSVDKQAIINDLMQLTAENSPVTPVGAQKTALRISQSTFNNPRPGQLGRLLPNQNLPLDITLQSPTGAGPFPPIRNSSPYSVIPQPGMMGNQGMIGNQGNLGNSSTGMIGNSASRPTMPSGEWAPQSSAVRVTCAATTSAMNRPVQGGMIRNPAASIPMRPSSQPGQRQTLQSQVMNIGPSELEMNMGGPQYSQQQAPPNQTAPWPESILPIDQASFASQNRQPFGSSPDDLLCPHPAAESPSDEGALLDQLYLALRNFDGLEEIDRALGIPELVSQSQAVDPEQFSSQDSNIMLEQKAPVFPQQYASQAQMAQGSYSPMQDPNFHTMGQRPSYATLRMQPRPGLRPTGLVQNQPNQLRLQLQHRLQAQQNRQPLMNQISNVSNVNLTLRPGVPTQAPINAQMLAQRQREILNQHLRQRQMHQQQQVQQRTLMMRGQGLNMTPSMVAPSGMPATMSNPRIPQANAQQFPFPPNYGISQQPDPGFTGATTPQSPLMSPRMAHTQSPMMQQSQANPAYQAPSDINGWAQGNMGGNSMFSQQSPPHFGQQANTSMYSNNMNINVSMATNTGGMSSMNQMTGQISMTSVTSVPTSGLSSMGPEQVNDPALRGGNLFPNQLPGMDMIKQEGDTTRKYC

Sequence of Nuclear receptor subfamily 5 group A member 2 (Homo sapiens) (O00482 whole entry, looked up): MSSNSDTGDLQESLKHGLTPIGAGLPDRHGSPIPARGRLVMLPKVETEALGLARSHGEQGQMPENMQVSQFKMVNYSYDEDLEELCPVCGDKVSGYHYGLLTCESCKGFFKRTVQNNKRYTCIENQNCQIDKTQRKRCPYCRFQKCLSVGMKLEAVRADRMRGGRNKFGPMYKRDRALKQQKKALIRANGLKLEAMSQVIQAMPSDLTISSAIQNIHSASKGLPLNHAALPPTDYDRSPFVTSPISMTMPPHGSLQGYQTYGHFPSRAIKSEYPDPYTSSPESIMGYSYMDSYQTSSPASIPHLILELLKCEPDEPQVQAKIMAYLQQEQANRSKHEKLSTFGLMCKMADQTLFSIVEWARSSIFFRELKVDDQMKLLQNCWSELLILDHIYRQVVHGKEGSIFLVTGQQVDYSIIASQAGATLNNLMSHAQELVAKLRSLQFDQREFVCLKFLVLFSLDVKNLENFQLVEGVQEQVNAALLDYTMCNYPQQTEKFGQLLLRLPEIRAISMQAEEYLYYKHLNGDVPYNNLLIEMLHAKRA
Sequence of Steroidogenic factor 1 (Homo sapiens) (Q13285 whole entry, looked up, the tested form may be a part): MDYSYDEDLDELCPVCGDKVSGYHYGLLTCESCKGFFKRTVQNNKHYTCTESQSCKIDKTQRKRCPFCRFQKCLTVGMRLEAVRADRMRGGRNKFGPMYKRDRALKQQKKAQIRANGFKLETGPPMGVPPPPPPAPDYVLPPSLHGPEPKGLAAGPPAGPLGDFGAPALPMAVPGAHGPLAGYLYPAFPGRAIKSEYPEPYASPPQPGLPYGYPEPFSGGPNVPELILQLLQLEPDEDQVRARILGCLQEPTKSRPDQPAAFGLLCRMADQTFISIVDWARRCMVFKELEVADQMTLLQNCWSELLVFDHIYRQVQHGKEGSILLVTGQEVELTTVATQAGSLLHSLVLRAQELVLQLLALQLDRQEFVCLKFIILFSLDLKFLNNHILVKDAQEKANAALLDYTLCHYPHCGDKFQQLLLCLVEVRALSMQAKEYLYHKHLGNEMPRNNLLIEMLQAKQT
Sequence of Nuclear receptor coactivator 3 (Homo sapiens) (Q9Y6Q9 whole entry, looked up, the tested form may be a part): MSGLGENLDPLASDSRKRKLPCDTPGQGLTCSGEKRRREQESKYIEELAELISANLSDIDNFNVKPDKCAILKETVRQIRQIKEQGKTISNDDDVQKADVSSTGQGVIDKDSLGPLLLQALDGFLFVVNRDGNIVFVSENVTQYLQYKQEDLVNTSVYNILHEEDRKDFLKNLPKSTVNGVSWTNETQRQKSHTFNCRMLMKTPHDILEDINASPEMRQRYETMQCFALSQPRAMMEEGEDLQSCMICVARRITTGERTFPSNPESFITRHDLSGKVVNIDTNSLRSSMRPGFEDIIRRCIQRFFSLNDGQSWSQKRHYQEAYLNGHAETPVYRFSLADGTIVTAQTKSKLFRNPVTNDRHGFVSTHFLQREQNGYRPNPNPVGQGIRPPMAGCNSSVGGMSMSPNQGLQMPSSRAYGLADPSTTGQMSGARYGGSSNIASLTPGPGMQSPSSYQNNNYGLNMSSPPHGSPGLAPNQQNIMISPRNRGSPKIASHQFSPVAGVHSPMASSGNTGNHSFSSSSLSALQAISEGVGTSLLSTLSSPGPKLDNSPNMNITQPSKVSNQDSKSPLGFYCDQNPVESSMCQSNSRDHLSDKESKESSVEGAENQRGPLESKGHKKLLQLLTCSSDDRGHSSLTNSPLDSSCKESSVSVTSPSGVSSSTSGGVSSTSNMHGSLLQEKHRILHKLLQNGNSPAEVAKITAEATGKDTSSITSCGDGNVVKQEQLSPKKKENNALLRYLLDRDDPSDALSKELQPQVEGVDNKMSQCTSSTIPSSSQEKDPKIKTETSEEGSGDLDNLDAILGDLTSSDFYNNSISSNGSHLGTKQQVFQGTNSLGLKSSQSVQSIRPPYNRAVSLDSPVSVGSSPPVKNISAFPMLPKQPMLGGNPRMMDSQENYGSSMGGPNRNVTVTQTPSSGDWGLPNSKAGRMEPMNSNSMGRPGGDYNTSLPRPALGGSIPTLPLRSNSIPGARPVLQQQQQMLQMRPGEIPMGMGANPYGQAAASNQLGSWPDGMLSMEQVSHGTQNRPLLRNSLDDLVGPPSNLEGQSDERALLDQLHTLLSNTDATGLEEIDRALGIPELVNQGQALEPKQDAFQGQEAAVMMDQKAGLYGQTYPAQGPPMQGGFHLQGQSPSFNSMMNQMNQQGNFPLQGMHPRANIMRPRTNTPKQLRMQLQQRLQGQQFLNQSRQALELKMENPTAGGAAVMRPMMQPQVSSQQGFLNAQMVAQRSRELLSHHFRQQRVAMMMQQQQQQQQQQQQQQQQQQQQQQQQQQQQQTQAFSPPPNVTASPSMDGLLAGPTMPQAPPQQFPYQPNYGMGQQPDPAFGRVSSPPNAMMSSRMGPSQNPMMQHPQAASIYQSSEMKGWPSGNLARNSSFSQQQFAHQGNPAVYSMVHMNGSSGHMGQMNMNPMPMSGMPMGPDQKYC

Row | Compound | inhibition [1] | inhibition [2] | inhibition [3] | inhibition [4] | inhibition [5] | inhibition [6] | inhibition [7] | inhibition [8]
1 | N=c1c2c(n(Cc3ccccc3)c3c1CCC3)CCC2 | 19.5% | 44.1% (active) | 37.3% (active) | 79.2% (active) | 72.9% (active) | 62.4% (active) |  | 
2 | COc1ccc(-n2c(-c3ccc(Cl)cc3)c[n+]3c2CCc2ccccc2-3)cc1 | 16.3% | 45.2% (active) | 30.1% (active) | 79.2% (active) | 69.1% (active) | 70.5% (active) |  | 
3 | CCN1/C(=C\c2ccc3cc(C)ccc3[n+]2CC)Sc2cc(C)c(C)cc21 | 34.9% | 57.5% (active) | 32.8% (active) | 82.5% (active) | 72.8% (active) | 65.6% (active) |  | 
4 | COc1ccc(NC(=O)c2cc(-c3cc(Cl)ccc3C)n[nH]2)cc1OC | 20.2% | 50.6% (active) | 30.7% (active) | 57% (active) | 61.1% (active) | 64.4% (active) |  | 
5 | CN(CCOc1ccc(Cl)cc1)C(=O)c1cccc(S(=O)(=O)N2CCN(c3ccc(F)cc3)CC2)c1 | 24.4% | 41.2% (active) | 24.3% | 60.9% (active) | 63.8% (active) | 53.2% (active) |  | 
6 | c1ccc(C[n+]2cccc3c4ccccc4ccc32)cc1 | 32.6% | 54.8% (active) | 41.7% (active) | 83.4% (active) | 74.3% (active) | 70.4% (active) |  | 
7 | CCOc1ccc(OCc2ccc(C(=O)NN=Cc3ccc[nH]3)cc2)cc1 | 38.9% | 78.4% (active) | 76.2% (active) | 104% (active) | 90.6% (active) | 87.1% (active) |  | 
8 | CCN(CC)c1ccc(/C=N/NC(=O)c2c(Cl)cnn2C)c(O)c1 | 64.2% (active) | 72.8% (active) | 83% (active) | 96.4% (active) | 79.9% (active) | 60.9% (active) |  | 
9 | CC(C)(C)c1ccc(C2CC2C(=O)N/N=C\c2ccc[nH]2)cc1 (configuration not stated) | 39.8% | 81.5% (active) | 80.9% (active) | 105% (active) | 92% (active) | 87.4% (active) |  | 
10 | Cc1cc(C)cc(NC(=O)c2ccc([N+](=O)[O-])o2)c1 | 22.4% | 2.31% | 53% (active) | 76.3% (active) | 74.7% (active) | 20% |  | 
11 | COc1ccc(Nc2ccncc2[N+](=O)[O-])cc1 | 41.1% | 27.4% | 13.4% | 75.5% (active) | 64.4% (active) | 39.3% (active) |  | 
12 | COc1cccc(CNc2nc3cc(-c4cnn(Cc5ccccc5)c4)sc3c(=O)n2C)c1 | 6.76% | 30.1% (active) | 32.4% (active) | 47.3% (active) | 52% (active) | 46.9% (active) |  | 
13 | Cc1ncc(CO)c(/C=N/NC(=O)c2cc3c(s2)CCCC3)c1O | 40.9% | 27.7% | 76.8% (active) | 94.7% (active) | 77.2% (active) | 82.6% (active) |  | 
14 | Cn1c(CCN2CCN(c3ccccn3)CC2)nc2cc(NC(=O)COc3ccc(Cl)cc3)ccc21 | 18% | 33.9% (active) | 29.2% (active) | 49.8% (active) | 51.4% (active) | 51.6% (active) |  | 
15 | CCOC(=O)C1=Nc2ccccc2C1=[N+]=[N-] | 35.7% | 46% (active) | 14.1% | 53.3% (active) | 45.2% (active) | 53.2% (active) |  | 
16 | CCCCCCCCCCCCCCCC[n+]1ccccc1 | 16.6% | 25.1% | 23.1% and 10.5% | 47.2% (active) and 54.5% (active) | 57.7% (active) and 48.1% (active) | 52.6% (active) and 48.9% (active) | 13.5% | -2.51%
17 | COc1cc(C)c(Br)cc1S(=O)(=O)NCc1ccncc1 | 9.21% | 30.9% (active) | 14.3% | 49% (active) | 38.5% | 38% (active) |  | 
18 | CCOc1ccc(Nc2cc(C)nc(-n3nc(C)cc3C)n2)cc1 | 32.9% | 8.98% | 46.8% (active) | 52.9% (active) | 64.8% (active) | 57.4% (active) | -8.07% | 16.3%
19 | CC(C)CCOc1cccc(OCC(=O)Nc2ccncc2)c1 | -1.73% | 35.9% (active) | 21.4% | 61% (active) | 60.3% (active) | 58.9% (active) | 27.6% | 38%

Row | Compound | inhibition [1] | inhibition [2] | inhibition [3] | inhibition [4] | inhibition [5] | inhibition [6] | inhibition [7] | inhibition [8]
20 | CC(=O)Nc1ccc(Oc2sc(C(=O)c3ccccc3)c(N)c2C#N)cc1 | 20.5% | -3.87% | 35.8% (active) | 70.9% (active) | 66.7% (active) | 7.59% | 14.6% | 32.6%
21 | COc1ccc2c(c1OC)C(=O)N1c3ccccc3C(=O)N(c3ccccc3F)C21 (configuration not stated) | 17.7% | 10.7% | 53.5% (active) | 48.5% (active) | 54.1% (active) | 16.9% |  | 
22 | CCCCCCCCCCCCCCCCn1cc[n+](C)c1 | 5.39% | 31.6% (active) | 36% (active) | 65.5% (active) | 70.5% (active) | 64.4% (active) |  | 
23 | CCOc1ccc(-n2c(-c3ccccc3)c[n+]3c2CCCCC3)cc1 | 28.7% | 52.4% (active) | 29.9% (active) | 90.5% (active) | 72.3% (active) | 66.2% (active) |  | 
24 | COC(=O)/C=C/C(=O)Nc1cccc(C(F)(F)F)c1 | 4.81% | 6.7% | 46.8% (active) | 46.6% (active) | 58.7% (active) | 28.6% | 25.8% | 20.4%
25 | C[C@H]1CCC/C=C/[C@@H]2C[C@H](O)C[C@H]2[C@H](O)[C@H](S(=O)c2ccc(O)cc2)CC(=O)O1 (some centres not stated) | 71.7% (active) | 77.6% (active) | 77.7% (active) | 84.4% (active) | 76.6% (active) | 77.6% (active) |  | 
26 | O=C(CCl)N(c1ccccc1)C1CCCCC1 | 30.5% | -7.5% | 43.5% (active) | 70.4% (active) | 66.2% (active) | 16.5% | 55.6% (active) | 57.8% (active)
27 | Cc1ccc(S(=O)(=O)/C(=C/Cl)NC(=O)c2ccccc2)cc1 | 26% | 26.9% | 42.9% (active) | 57.7% (active) | 51.5% (active) | 38.8% (active) | 38.9% (active) | 60.8% (active)
28 | O=C(NC1CCCCCCC1)c1cc(COc2ccc3ncccc3c2)on1 | 17.3% | 40.2% (active) | 25.3% | 55% (active) | 54.8% (active) | 51.6% (active) |  | 
29 | CC[C@@H](C(=O)[C@@H](C)[C@@H](O)[C@H](C)CCc1ccc(C)c(O)c1C(=O)O)[C@H]1O[C@](CC)([C@H]2CC[C@](O)(CC)[C@H](C)O2)C[C@@H]1C | 26.4% | 58% (active) | 60.5% (active) | 51.9% (active) | 61.2% (active) | 60% (active) |  | 
30 | COc1cc(/C=N/NC(N)=S)cc(Br)c1OCc1ccccc1F | 54.7% (active) | 14.2% | 33.5% (active) | 74.1% (active) | 70.8% (active) | 40.5% (active) |  | 
31 | C=C1C(=O)[C@]23C[C@H]1CCC2[C@@]1(C)C(C[C@@H]3O)[C@](C)(C(=O)OC)CC[C@@H]1OC(C)=O (some centres not stated) | 62.7% (active) | 44.9% (active) | 61.7% (active) | 70.7% (active) | 80.6% (active) | 76.2% (active) | 83.2% (active) | 99% (active)
32 | O=C(NCc1cccnc1)/C(=C\c1ccc(-c2cccc(Cl)c2)o1)S(=O)(=O)c1ccccc1 | 37.8% | 13.6% | 61.8% (active) | 87.1% (active) | 89.3% (active) | 74.9% (active) | 44% (active) | 53.1% (active)
33 | CCOC(=O)c1sc(N(Cc2ccccc2)C(=O)COC(=O)c2ccc(O)cc2)nc1C | 69.3% (active) | 37.4% (active) | -92.1% | 55.2% (active) | 61.2% (active) | 37.1% (active) |  | 
34 | CCCCC(=O)NC(c1ccc(OC)cc1)c1ccc2cccnc2c1O (configuration not stated) | 28.5% | 14.8% | 8.78% | 17.3% | 18.6% | 27% |  | 
35 | NS(=O)(=O)c1ccc(Sc2nc3ccccc3s2)c([N+](=O)[O-])c1 | 53.3% (active) | 27.4% | 78.7% (active) | 75.3% (active) | 67.5% (active) | 55.2% (active) | 33% | 58.3% (active)
36 | Clc1cccc(CNc2ccn3nc(-c4ccc(OCc5ccccc5)cc4)cc3n2)c1 | -4.23% | 35.7% (active) | 23.4% | 40.9% | 51% (active) | 56.4% (active) |  | 
37 | O=C(Nc1ccccc1)Nc1cc(OCC(F)(F)F)cc(OCC(F)(F)F)c1 | 21.7% | 20.5% | 22.9% | 71.3% (active) | 54.7% (active) | 54.3% (active) |  | 
